PfHsp90 yeast 2 – inhibits growth of yeast expressing Plasmodium falciparum Hsp90; S. cerevisiae expressing PfHsp90, BacTiter-Glo ATP, 48 h; yeast lacking PDR1 and PDR3 efflux regulators; inhibition, % at 9.4 µM; 310,000 tested, 0.32% active;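 active = every replicate shows inhibition above about 80%, whatever the replicate mean, limit read from the data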;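 also: 0% = DMSO neutral controls and 100% = 20 µM radicicol positive controls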
SKKanGAS inh – inhibitors of SKKanGAS S. pyogenes growth in kanamycin (SK-promoter or general growth effect) | BacTiter-Glo, 6 h | inhibition, % at 7.5 µM | 300,000 tested, 1.3% active | AID 1662;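 active = mean replicate score, as percent of positive control median, at least 50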;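 also: strain carries kanamycin resistance gene driven by streptokinase promoter and grows in 40 µg/ml kanamycin; loss of luminescence reflects streptokinase promoter inhibition or plain growth inhibition; 0% = median of DMSO wells and 100% = positive control at its reference dose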
EBI2 antag – blocks human EBI2 receptor beta-arrestin signaling. AID 651636. 360,000 tested, 0.81% active. EBI2 beta-arrestin recruitment, luminescence, 7a,25-OHC stimulated. P32249. inhibition, % at 5 µM; in the data active = inhibition above about 38%;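 also: enzyme fragment complementation signal reports receptor beta-arrestin coupling in cells; 0% = agonist plus DMSO wells and 100% = wells without agonist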
Target sequence (P32249 whole entry, looked up, the tested form may be a part): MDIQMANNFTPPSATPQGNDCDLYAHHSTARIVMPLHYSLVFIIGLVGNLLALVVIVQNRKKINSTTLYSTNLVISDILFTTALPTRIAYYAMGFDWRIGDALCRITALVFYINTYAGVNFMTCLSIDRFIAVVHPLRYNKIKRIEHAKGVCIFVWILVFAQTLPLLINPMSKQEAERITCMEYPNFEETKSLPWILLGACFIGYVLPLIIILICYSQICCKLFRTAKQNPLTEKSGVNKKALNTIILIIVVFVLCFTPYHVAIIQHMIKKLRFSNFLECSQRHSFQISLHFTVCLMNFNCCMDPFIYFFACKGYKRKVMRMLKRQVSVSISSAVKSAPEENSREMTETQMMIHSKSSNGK
tim10-1 inh – tim10-1 yeast growth inhibition. S. cerevisiae tim10-1 ts strain growth, BacTiter-Glo, 24 h. inhibition, % at 20 µM. 330,000 tested, 2.2% active;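 active = inhibition of at least 40%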;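 also: mutant grown at 25 °C; 0% = DMSO wells with yeast and 100% = wells holding no yeast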
tim23-1 inh – inhibits growth of tim23-1 mutant yeast | S. cerevisiae tim23-1 growth, BacTiter-Glo luminescence, 24 h | inhibition, % at 20 µM | 330,000 tested, 1.3% active;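 active = growth inhibition of the mutant yeast at or above 50%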;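 also: temperature-sensitive mutant grown at 25 °C; plate controls were DMSO-treated mutant yeast for no effect and medium wells lacking yeast for full effect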
TIM10 inh – TIM10 yeast growth inhibition. S. cerevisiae TIM10 strain growth, BacTiter-Glo luminescence, 24 h. inhibition, % at 10 µM. 330,000 tested, 1.4% active. AID 463195;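 active = inhibition of 40% or more at the single tested concentration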;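 also: wild-type TIM10 isogenic control strain grown at permissive 25 °C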
tim10-1 confirm – tim10-1 yeast growth inhibition, confirmed | shares compounds with tim10-1 inh | S. cerevisiae tim10-1 ts strain growth, BacTiter-Glo, 24 h | inhibition, % at 20 µM | 7,400 tested, 56% active;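 active = inhibition of yeast growth at or above a set limit in either of two repeat tests at 20 µM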;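 also: tim10-1 mutant grown at permissive 25 °C to find synthetic lethal compounds; 0% = DMSO yeast wells and 100% = medium wells without yeast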
* hit, by the source's call; x = not tested or not shown. Hits are enriched below; roughly 4.7% of the tested compounds scored in any of these assays.

SMILES	PfHsp90 yeast 2	SKKanGAS inh	EBI2 antag	tim10-1 inh	tim23-1 inh	TIM10 inh	tim10-1 confirm
Cc1ccc(-c2cc(-c3ccccc3)nc(N/N=C/c3cccnc3)n2)cc1	-2	x	16	44*	16	16	25
CNC(=O)c1nnsc1S(=O)(=O)c1ccc(Cl)cc1	-118	1	-6	58*	32	23	47*
O=C(NCc1ccccc1C(F)(F)F)C1CC(c2ccccc2[N+](=O)[O-])=NO1 (centres undefined)	x	3	-3	18	36	4	x
Cc1ccc(S(=O)(=O)N2CN(Cc3ccco3)c3nc4ccccc4nc32)cc1	-8	43	-8	22	29	24	x
O=C(NC(NNc1ccc([N+](=O)[O-])cc1)(C(F)(F)F)C(F)(F)F)c1ccccc1Cl	x	13	4	47*	49	33	25
O=C(NCC(O)CN1CCOCC1)c1ccc([N+](=O)[O-])cc1 (centres undefined)	20	-4	-20	20	-1	-8	x
O=C(Nc1cccc(Cl)c1)N1CCN(c2ncccn2)CC1	x	0	23	1	25	16	x
N#CC(C(=O)NC1CCCCC1)=C1CCCCCC1	9	0	-6	8	21	21	x
CCC(=O)NNC(=S)NC(=O)c1ccc(C)cc1	9	22	8	-6	-26	8	x
Cc1cc2c(cc1C)C(c1cc(Br)ccc1F)CC(=O)N2 (centres undefined)	22	0	-4	45*	25	9	28
Cc1ccc2c(c1)C(O)(CC(=O)/C=C/C=C/c1ccccc1)C(=O)N2 (centres undefined)	-5	-9	4	40*	30	-4	28*
COc1ccc(NC(=O)COC(=O)CNS(=O)(=O)c2ccc(F)c(F)c2F)cc1OC	-9	11	-20	-9	-12	0	x
O=C(c1[nH]c(C(F)(F)F)nc1-c1ccccc1)N1CCN(c2ncccc2C(F)(F)F)CC1	x	x	-8	x	x	x	x
Cc1ccc(NC(=S)NCc2cccs2)cc1	5	-1	-1	-8	34	-30	x
CCSc1nnc(NC(=O)[C@H](C)NC(=O)c2ccccc2Cl)s1	21	-2	-13	7	10	13	x
CCNC(=S)N/N=C/c1c(Cl)cccc1Cl	4	-9	-1	41*	19	21	22
COCCCNC(=S)N1CCN(c2nc(-c3ccccc3)cs2)CC1	-26	5	5	40*	36	6	13
CCOc1ccccc1CNC(=O)c1ccc(NC(=O)C2=CSCCO2)cc1	-9	-2	-7	45*	36	9	6
CCCC(=O)Nc1cc(-c2nn(C)c(=O)c3ccccc23)ccc1N1CCCCC1	-1	-2	5	25	18	22	x
O=S(=O)(Nc1ccccc1)C1CCCCC1	-21	x	-4	x	x	x	x
CC1(C)CC(=O)C2=C(C1)OC1=C(C(=O)CC(C)(C)C1)C2c1ccc(O)cc1O	-18	-4	-5	44*	46	36	35*
COc1cc2ccccc2cc1C(=O)N(CCN(C)C)c1nc2ccc(Br)cc2s1	10	6	-4	54*	18	33	-9
COc1cc(OC)cc(-c2noc(-c3csc([C@@H]4O[C@H](CO)[C@H](O)[C@H](O)[C@H]4O)n3)n2)c1	x	x	-17	x	x	x	x
COc1ccc(C(=O)NC(=S)Nc2ccc(CN3CCOCC3)cc2)cc1Cl	-2	2	9	52*	37	14	-30
Cc1ccccc1OCC(=O)Nn1c(COc2ccccc2)nc2ccccc2c1=O	-11	22	-2	45*	40	13	27
Cc1ccc(-n2c(-c3ccccc3)c[n+]3c2CCc2ccccc2-3)c(C)c1	x	x	1	43*	18	32	28
CC(C)N(C(=O)c1nn(C)c2c1CSc1ccccc1-2)C1CCCCC1	-2	-5	10	50*	48	9	12
O=C1c2ccccc2C(=O)N1N(c1ccccc1)c1ccccc1	x	x	14	x	x	x	x

Compound activity deposited in PubChem BioAssay by several laboratories.
